# From the supplement of paper PMC6555819
# Columns and labels:
# Experiment in all cases: PBM binding z-score (relative to random genomic background probes); higher = stronger binding; sequences stand for … in GC…GCGATTGACAGCGTAGAATGAAGG
# [1] = tested on: RARb homodimer (NR concentration 270 nM)
# Outline: (§1)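 Ligand-free nuclear receptor dimers were applied to custom Agilent 4×180K protein-binding microarrays whose double-stranded probes carried direct-repeat seeds, single-nucleotide variants, half-site ablations and random human genomic background sequences in 34-nt variable regions. Incubation lasted 1 h. Binding z-scores were computed against the random background probes from regression-normalized fluorescence.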
# [2] = tested on: RARg:RXRa (NR concentration 270 nM, RXRa partner concentration 90 nM)
# Outline: as §1
# [3] = tested on: RARg homodimer (NR concentration 270 nM)
# Outline: as §1
# [4] = tested on: RXRa DBDmut IVT, anti-RXR (DBD mutation: RXRa K156A/R161A, NR concentration 90 nM)
# Outline: as §1
# [5] = tested on: RXRa homodimer (NR concentration 180 nM)
# Outline: as §1
# [6] = tested on: THRa:RXRa (NR concentration 90 nM, RXRa partner concentration 90 nM)
# Outline: as §1
# [7] = tested on: THRa homodimer (NR concentration 90 nM)
# Outline: as §1
# [8] = tested on: VDR homodimer (NR concentration 270 nM)
# Outline: as §1
Sequence,PBM binding z-score [1],PBM binding z-score [2],PBM binding z-score [3],PBM binding z-score [4],PBM binding z-score [5],PBM binding z-score [6],PBM binding z-score [7],PBM binding z-score [8]
CAAACTAGGTCACGAAAGGTCAAAGTGGAATGAC,5.92,7.79,8.41,2.4,8.35,5.24,2.81,3.84
ATCTCTAGGTCAAAGTTCAGTGAATCCCGAGGAT,4.18,6.01,5.62,2.65,6.97,3.76,1.76,3.19
CAAACTAGGTCACGAAAGGTCAAAGTTGAATGAC,6.02,8.01,8.58,2.59,8.85,5.01,2.88,3.89
CTATGTAGGTTAAGGGCGTCATTCAGTTTGAAAG,0.798,0.63,0.752,0.53,0.739,1.42,0.232,0.4
CGAACTAGGTCACTAGGACAGTGAAGAGGTTGGA,3.02,3.58,4.16,1.22,2.07,2.71,0.967,0.00359
CGAACTAGCTCACCAGGACAGTGAAGAGGTTGGA,0.0882,-0.448,-0.336,0.0205,-0.153,0.96,0.613,-0.481
TCTCGGAGGACACGAAAGGTCAGAACTCGACATC,4.38,4.56,5.19,0.955,3.93,3.46,1.48,1.29
